Consider 19 molecules from PubChem BioAssay (Tox21).

Unmarked numbers belong to inactive results. Results filed as inconclusive are left out. Activity calls are given as the source filed them. Unless noted, the call rests on the fitted dose curve; in most records, active means well fitted curve in the direction sought with a large enough effect in the repeat runs; inconclusive means weak or mixed curves; inactive means no such curve, though single readings can be large; an effect the other way counts as inactive or inconclusive.

Test [1] is described as follows: qHTS assay for small molecule agonists of the p53 signaling pathway (AID 651631; calls by dose curve; further: nearly all actives have a fitted effect of over 15% in size; further: potency means the concentration at half of the fitted maximal effect). In outline:
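Beta-lactamase reporter activity under p53 response elements was quantified in HCT-116 cells by FRET fluorescence, following 16 h incubation with test compounds at 37 °C and 2 h substrate development at room temperature.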
Background: Quantitative high-throughput screening tests each substance at several concentrations.

Test [2] in a line: qHTS assay for small molecule disruptors of the mitochondrial membrane potential (AID 720635). Further: potency means the concentration at half of the fitted maximal effect. A digest of the protocol:
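HepG2 cells exposed to compound 1 hr at 37C, then Mito-MPS dye 30 min. Ratio read of aggregate (540/590 nm) versus monomer (490/535 nm) fluorescence.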

For test [3], the target named is Glucocorticoid receptor (Homo sapiens) (UniProt P04150). Briefly: qHTS assay to identify small molecule antagonists of the glucocorticoid receptor (GR) signaling pathway (AID 720692; active means well fitted inhibition curve with a large enough effect in the signal ratio in the repeat runs, not every such curve was filed as active; the % refers to the signal ratio). In outline: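 Fluorescence from cleaved LiveBLAzer B/G FRET substrate reports GRE-driven beta-lactamase in HeLa cells; compounds are tested against 5 nM dexamethasone (final) over 18 h at 37 C, substrate incubation 2 h at room temperature.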

For test [4], the target named is Estrogen receptor (Homo sapiens) (UniProt P03372). Briefly: qHTS assay to identify small molecule antagonists of the estrogen receptor alpha (ER-alpha) signaling pathway (AID 743069; active means well fitted curve in the direction sought with a large enough effect in the signal ratio in the repeat runs, not every such curve was filed as active; the % refers to the signal ratio). In outline: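 Reporter cells (ER-alpha-bla, HEK293 background) are conditioned overnight in stripped-serum medium (2% charcoal-stripped FBS). Compound and 17beta-estradiol exposure runs 18 hr at 37C, 5% CO2.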

Test [5] deals with Nuclear receptor subfamily 1 group I member 2 (Rattus norvegicus) (UniProt Q9R1A7). Briefly: Rat pregnane X receptor (rPXR) activation by small molecules, qHTS assay (AID 1346983). Further: nearly all actives have a fitted effect of over 20% in size. Particulars: rPXR luciferase reporter cells, One-Glo luminescence, 24 h; max activation: active compounds read high. In outline:
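Cell-based rPXR activation assay: rPXR cells, 2,000 per well, rested 5hr at 37 C, then exposed to compounds in DMSO for 24 hr at 37 C. Luciferase activity read by One-Glo luminescence after 30 min at room temperature.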

For test [6], the target named is Nuclear receptor subfamily 1 group I member 2 (Homo sapiens) (UniProt O75469). Briefly: Human pregnane X receptor (PXR) activation by small molecules, qHTS assay (AID 1346985). Further: nearly all actives have a fitted effect of over 40% in size. A digest of the protocol: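 DPX-2 cells (HepG2 co-transfected with a PXR response element and a CYP3A4-promoter luciferase construct) were seeded at 2,000 per well, rested 5 hr at 37C, then exposed to DMSO-dissolved compounds for 24 hr. Activation was read as luciferase luminescence.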

Test [7] concerns the target Androgen receptor (Homo sapiens) (UniProt P10275). Briefly: qHTS assay to identify small molecule agonists of the androgen receptor (AR) signaling pathway using the MDA cell line (AID 743040; further: nearly all actives have a fitted effect of over 20% in size; further: potency means the concentration at half of the fitted maximal effect). In outline: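 Human breast carcinoma MDA-kb2 reporter cells (MMTV-luc, AR/GR elements) were treated for 16 h at 37C in 0% CO2 following a 5 h settling period. Signal was quantified by ONE-Glo luminescence.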

Test [8] in a line: qHTS assay to identify small molecule phospholipidosis (PLD) inducers (AID 1259344; active means well fitted curve in the direction sought with a large enough effect; an effect the other way counts as inactive or inconclusive). In outline: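 Quantitative HTS in HepG2: compound plus LipidTOX Red dye for 24 h, paraformaldehyde fixation with Hoechst 33342, widefield high-content imaging; amiodarone as positive and DMSO as negative control.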
The nature of test [9]: Caspase-3/7 induction in HepG2 cells by small molecules, qHTS assay (AID 1346978). Further: nearly all actives have a fitted effect of over 15% in size. A digest of the protocol:
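Wild-type HepG2 cells, 2,000/well, settled 5 hr at 37 C and 5% CO2, then compound-treated for 17 hr; caspase-3/7 activity read by luminescent Caspase-Glo 3/7 after 30 min at room temperature.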

For test [10], the target named is Acetylcholinesterase (Homo sapiens) (UniProt P22303). As to the kind of experiment: Acetylcholinesterase (AChE) small molecule antagonists: enzyme-based qHTS assay with human liver microsomes (AID 1347399; calls by dose curve; further: nearly all actives have a fitted effect of over 60% in size). Particulars: Potency: qHTS inhibition; outcome: qHTS inhibition. A digest of the protocol: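 Recombinant human AChE (50 mU/mL in the enzyme mix) and human liver microsomes (0.25 mg/mL final) were preincubated with compound and NADPH (0.25 mg/mL final) for 30 min at 37 C. Acetylthiocholine/DTNB was then added; thiocholine was read colorimetrically after 10 min at room temperature.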

For test [11], the target named is Androgen receptor (Homo sapiens) (UniProt P10275). As to the kind of experiment: qHTS assay to identify small molecule antagonists of the androgen receptor (AR) signaling pathway (AID 743035; active means well fitted inhibition curve with a large enough effect in the signal ratio in the repeat runs, not every such curve was filed as active; the % refers to the signal ratio; further: potency means the concentration at half of the fitted maximal effect). In outline: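 Cell line: GeneBLAzer AR-UAS-bla GripTite (HEK293). Stimulus: R1881 added after compound. Exposure: 16 h, 37C, 5% CO2. Readout: LiveBLAzer B/G FRET fluorescence after 2 h at room temperature.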

For test [12] the target is unchanged. As to the kind of experiment: qHTS assay to identify small molecule antagonists of the androgen receptor (AR) signaling pathway using the MDA cell line (AID 743042; further: nearly all actives have a fitted effect of over 55% in size). In outline:
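MDA-kb2 breast carcinoma cells carrying MMTV-luciferase (AR/GR responsive) were co-treated with compounds and the agonist R1881 for 16 h at 37C. Inhibition read as ONE-Glo luminescence; CellTiter-Fluor fluorescence measured in parallel for cytotoxicity.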

Test [13] has the same target. As to the kind of experiment: qHTS assay to identify small molecule agonists of the androgen receptor (AR) signaling pathway (AID 743036; active means well fitted activation curve with a large enough effect in the signal ratio in the repeat runs, with a control signal flat, not every such curve was filed as active; the % refers to the signal ratio). A digest of the protocol:
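Following a 4 h settling period, AR-UAS-bla HEK293 cells were dosed with compounds for 16 h at 37C. A 2 h room-temperature incubation with LiveBLAzer B/G FRET substrate preceded the fluorescence measurement.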

Test [14] in a line: qHTS assay for small molecule activators of the heat shock response signaling pathway (AID 743210; active means well fitted activation curve with a large enough effect in the signal ratio in the repeat runs, with a control signal flat, not every such curve was filed as active; the % refers to the signal ratio;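 further: HeLa cells with beta-lactamase reporter driven by heat shock elements; series mostly up to about 63 µM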). A digest of the protocol:
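Quantitative high-throughput format using an engineered HeLa line in which heat shock response elements drive beta-lactamase; after 5 h with compound, cells received a B/G FRET substrate and fluorescence was read.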
On the % scale 0 is the no-effect control and ±100 the full control effect.

Acetylcholinesterase (Homo sapiens), sequence (P22303 whole entry, looked up): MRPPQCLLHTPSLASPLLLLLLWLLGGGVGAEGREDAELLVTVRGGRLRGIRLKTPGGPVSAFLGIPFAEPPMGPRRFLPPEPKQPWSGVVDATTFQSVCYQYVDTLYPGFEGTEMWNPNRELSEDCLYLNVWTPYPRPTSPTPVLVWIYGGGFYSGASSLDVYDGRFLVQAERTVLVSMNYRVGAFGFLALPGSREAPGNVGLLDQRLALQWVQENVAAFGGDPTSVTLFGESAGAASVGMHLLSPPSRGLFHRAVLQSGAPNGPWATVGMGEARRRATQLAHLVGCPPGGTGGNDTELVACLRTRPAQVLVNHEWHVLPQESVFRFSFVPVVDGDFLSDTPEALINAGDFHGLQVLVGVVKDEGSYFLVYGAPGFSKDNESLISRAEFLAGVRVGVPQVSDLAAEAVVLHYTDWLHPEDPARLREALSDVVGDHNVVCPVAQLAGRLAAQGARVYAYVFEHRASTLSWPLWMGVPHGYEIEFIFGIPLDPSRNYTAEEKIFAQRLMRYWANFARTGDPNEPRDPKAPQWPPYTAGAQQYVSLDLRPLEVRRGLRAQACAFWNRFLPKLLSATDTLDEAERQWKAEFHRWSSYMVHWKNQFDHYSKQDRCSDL
Estrogen receptor (Homo sapiens), sequence (P03372 whole entry, looked up): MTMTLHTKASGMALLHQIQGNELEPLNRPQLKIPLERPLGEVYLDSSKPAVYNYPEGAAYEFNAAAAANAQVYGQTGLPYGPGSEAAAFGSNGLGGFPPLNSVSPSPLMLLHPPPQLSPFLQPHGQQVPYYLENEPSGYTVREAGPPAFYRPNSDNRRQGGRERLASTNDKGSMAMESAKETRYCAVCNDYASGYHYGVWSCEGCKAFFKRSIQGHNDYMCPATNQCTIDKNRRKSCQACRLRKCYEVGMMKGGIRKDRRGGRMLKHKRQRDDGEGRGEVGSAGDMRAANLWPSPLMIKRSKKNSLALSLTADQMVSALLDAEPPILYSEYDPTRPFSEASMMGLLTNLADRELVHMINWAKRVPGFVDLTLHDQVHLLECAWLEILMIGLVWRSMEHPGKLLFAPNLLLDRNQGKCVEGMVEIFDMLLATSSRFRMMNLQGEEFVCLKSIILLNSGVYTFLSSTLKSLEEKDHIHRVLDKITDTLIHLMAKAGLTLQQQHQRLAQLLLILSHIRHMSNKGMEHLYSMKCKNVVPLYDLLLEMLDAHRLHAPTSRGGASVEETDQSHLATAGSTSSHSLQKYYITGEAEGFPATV
Androgen receptor (Homo sapiens), sequence (P10275 whole entry, looked up): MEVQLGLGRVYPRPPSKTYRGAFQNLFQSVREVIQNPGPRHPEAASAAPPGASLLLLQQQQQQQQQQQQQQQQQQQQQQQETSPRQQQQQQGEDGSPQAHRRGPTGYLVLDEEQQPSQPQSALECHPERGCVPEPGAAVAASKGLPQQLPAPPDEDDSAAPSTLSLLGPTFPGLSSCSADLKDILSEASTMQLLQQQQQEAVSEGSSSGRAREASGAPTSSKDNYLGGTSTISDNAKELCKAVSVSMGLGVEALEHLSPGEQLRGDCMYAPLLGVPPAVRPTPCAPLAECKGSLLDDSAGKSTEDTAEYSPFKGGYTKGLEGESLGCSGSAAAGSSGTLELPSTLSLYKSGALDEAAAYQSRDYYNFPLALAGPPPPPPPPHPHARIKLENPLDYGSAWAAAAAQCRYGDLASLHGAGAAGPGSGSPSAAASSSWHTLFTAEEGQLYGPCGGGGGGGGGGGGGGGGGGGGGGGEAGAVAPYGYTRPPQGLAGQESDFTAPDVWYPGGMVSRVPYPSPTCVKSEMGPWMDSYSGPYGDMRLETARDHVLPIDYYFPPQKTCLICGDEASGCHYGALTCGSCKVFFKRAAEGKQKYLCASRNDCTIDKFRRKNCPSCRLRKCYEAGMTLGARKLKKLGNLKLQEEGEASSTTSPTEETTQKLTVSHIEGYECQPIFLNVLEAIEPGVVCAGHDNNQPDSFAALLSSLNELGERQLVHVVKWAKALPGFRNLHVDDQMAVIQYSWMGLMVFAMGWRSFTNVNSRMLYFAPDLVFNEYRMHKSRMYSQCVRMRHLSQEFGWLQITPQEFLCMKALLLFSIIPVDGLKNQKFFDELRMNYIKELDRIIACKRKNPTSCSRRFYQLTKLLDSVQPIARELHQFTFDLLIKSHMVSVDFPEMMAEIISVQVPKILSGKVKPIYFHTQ
Glucocorticoid receptor (Homo sapiens), sequence (P04150 whole entry, looked up): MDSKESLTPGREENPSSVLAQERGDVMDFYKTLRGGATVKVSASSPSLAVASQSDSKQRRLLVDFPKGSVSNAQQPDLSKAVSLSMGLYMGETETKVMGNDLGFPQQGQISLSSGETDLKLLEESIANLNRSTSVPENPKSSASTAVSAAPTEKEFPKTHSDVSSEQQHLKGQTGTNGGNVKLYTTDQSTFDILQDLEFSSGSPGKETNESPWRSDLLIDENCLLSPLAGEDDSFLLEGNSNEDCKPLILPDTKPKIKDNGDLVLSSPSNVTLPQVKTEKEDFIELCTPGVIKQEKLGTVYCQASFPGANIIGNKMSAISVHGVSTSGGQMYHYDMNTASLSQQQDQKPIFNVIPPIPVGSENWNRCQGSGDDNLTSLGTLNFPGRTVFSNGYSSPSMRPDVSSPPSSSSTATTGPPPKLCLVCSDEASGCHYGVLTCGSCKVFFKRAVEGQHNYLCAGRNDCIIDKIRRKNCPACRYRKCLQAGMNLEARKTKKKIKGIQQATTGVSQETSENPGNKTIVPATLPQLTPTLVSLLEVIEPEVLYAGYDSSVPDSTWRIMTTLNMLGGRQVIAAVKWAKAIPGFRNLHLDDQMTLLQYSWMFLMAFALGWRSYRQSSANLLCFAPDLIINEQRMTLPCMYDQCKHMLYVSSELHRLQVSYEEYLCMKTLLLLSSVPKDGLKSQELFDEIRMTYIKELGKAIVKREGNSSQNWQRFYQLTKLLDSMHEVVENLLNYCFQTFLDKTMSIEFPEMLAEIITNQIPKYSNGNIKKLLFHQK
Nuclear receptor subfamily 1 group I member 2 (Rattus norvegicus), sequence (Q9R1A7 whole entry, looked up): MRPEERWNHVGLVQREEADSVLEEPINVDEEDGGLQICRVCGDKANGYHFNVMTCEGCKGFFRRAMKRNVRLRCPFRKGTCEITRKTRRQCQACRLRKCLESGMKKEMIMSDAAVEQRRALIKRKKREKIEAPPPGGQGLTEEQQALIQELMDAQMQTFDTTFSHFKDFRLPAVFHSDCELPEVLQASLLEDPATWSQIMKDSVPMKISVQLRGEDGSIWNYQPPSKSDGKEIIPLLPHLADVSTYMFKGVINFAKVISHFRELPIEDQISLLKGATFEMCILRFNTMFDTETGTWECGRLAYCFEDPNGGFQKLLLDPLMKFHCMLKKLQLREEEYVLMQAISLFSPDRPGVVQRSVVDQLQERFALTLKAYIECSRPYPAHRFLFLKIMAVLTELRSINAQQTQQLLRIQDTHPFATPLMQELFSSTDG

Turning to `CC(=O)OCC(=O)[C@H]1CC[C@H]2[C@@H]3CC[C@H]4C[C@H](O)CC[C@]4(C)[C@H]3C(=O)C[C@]12C`, the Potency entry in [1], in test [2], in test [3], in test [4] and in [6] was “inactive” in each case. Further, the max activation in test [5] is -0.613%.

In the case of `O=c1c2ccccc2[se]n1-c1ccccc1`, the Potency in test [2] is 22.1 µM (active). Besides, the Potency entry in test [7] and in test [8] was “inactive” in each case.

Take `CNC(=O)Oc1ccc2c(c1)[C@]1(C)CCN(C)[C@@H]1N2C`: the Potency entry in [1] and in [9] was “inactive” in each case.

Turning to `COc1cc2c(cc1OC)[C@@H]1CC(=O)[C@@H](CC(C)C)CN1CC2`, the Potency entry in [9] and in test [10] was “inactive” each time.

As for `CCCSc1cc(OC)c(CCN)cc1OC`, the values for the Potency in test [1] and in [11] were 32.5 µM (active) and 6.55 µM (active), respectively. The Potency result in test [3], in test [7], in test [12] and in test [8] was “inactive” throughout.

For the molecule `O=C1C[C@@H]2OCC=C3CN4CC[C@]56c7ccccc7N1[C@H]5[C@H]2[C@H]3C[C@H]46` (tested in a mixture with another compound), the Potency entry in test [1], in [2] and in test [8] was “inactive” each time.

With `CN1CC[C@@]23CCCC[C@@H]2[C@@H]1Cc1ccc(O)cc13`, the Potency entry in test [2], in test [13], in test [12], in [4] and in test [8] was “inactive” throughout. The Potency in test [7] is 26.6 µM (active).

With `CC(=O)OC(C)=O`, the Potency entry in test [14], in test [9] and in [10] was “inactive” throughout.

With `Clc1ccc(Cl)c(Cl)c1Cl`, the Potency result in test [1], in test [9] and in [10] was “inactive” each time.

On to `C[C@H]1[C@H]2Cc3ccc(O)cc3[C@]1(C)CCN2CCc1ccccc1`, for which the Potency result in test [3] and in test [8] was “inactive” in each case.

Regarding `Cc1cc([N+](=O)[O-])ccc1N`, the Potency entry in test [1], in [9] and in [10] was “inactive” in each case.

With `C[C@H]1CC[C@]2(NC1)O[C@H]1C[C@H]3[C@@H]4CC[C@H]5C[C@@H](O)CC[C@]5(C)[C@H]4CC[C@]3(C)[C@H]1[C@@H]2C`, the Potency result in test [1], in test [4] and in [6] was “inactive” throughout. In addition, the max activation in test [5] is 11.8%.

Take `O=C(Cl)c1cccc(C(=O)Cl)c1`: the Potency result in test [1], in [9] and in test [10] was “inactive” each time.

Take `Brc1ccc(Oc2ccc(Br)cc2)cc1`: the Potency entry in test [1], in [14], in [9] and in test [10] was “inactive” throughout.

In the case of `COc1cc([C@@H]2c3cc4c(cc3[C@H](O)[C@H]3COC(=O)[C@H]23)OCO4)cc(OC)c1OC`, the Potency entry in [1], in test [9] and in test [10] was “inactive” each time.

With `C[C@@H]1[C@H](O)[C@@H](C)/C=C/C=C/CC/C=C/C=C/C=C/C=C/[C@H](O[C@H]2O[C@@H](C)[C@H](O)[C@@H](N)[C@H]2O)CC2O[C@](O)(C[C@@H](O)[C@H](O)CC[C@@H](O)C[C@@H](O)C[C@@H](O)CC(=O)O[C@H]1C)C[C@H](O)[C@H]2C(=O)O`, the Potency result in test [11], in test [13], in [7], in [12] and in test [8] was “inactive” each time.

With `CN1[C@@H]2CC[C@H]1CC(OC(=O)C(CO)c1ccccc1)C2` (some centres not stated), in test [9], the Potency result is “inactive”.

Regarding `CC1(C)C(C=C(Cl)Cl)C1C(=O)OCc1cccc(Oc2ccccc2)c1` (configuration not stated), the Potency result in test [1], in [9] and in [10] was “inactive” each time.

As to `CC1(C)S[C@@H]2[C@H](N)C(=O)N2[C@H]1C(=O)O`, the Potency entry in test [1], in test [2], in test [3], in test [11], in test [13] and in test [7] was “inactive” in each case. Moreover, the Potency result in [12], in test [4] and in [6] was “inactive” each time. The max activation in test [5] is -2.48%.
